For 13 compounds, growth results are on record in PubChem BioAssay (NCI).

Common to all, as to experiment: NCI-60 one-dose screen, 48 h (100 = growth as untreated, 0 = no growth, -100 = all killed)
Holding throughout (details): 10 µM unless noted

The subject of assay [1] is SK-MEL-2 melanoma.
The test system of assay [2] is EKVX NSCLC.
In assay [3] the test system is SN12C renal.
For assay [4], the system named is UO-31 renal.
Assay [5] relates to TK-10 renal.
Assay [6] has as its system ACHN renal.
The test system of assay [7] is CAKI-1 renal.
Assay [8] has as its system A498 renal.
Assay [9] deals with CCRF-CEM leukemia.
In assay [10] the test system is MOLT-4 leukemia.

The panel holds about 83,000 compounds, 20% with a hit somewhere; the sample as a whole holds those more often.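 Results are percent growth after 48 hours of single-concentration exposure. 100 means growth as in untreated cells, lower positive values show inhibition; negative values down to -100 show cell death.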 A number with no mark means an inactive call. Active and inactive are the calls of the source. Rule for the calls: active = growth percent below 10; inactive = the rest.

For `CNC1=C([N+](=O)[O-])C(c2ccccc2O)C(C#N)=C(c2cccs2)O1` (stereo not given), the growth in [1] was 74.2%; in [2], 97.2%; in [3] it was 98.2%; in [4] it was 70.5%; in assay [5], 100%; in assay [6], 94.8%. For the same compound, the growth in [7] is 78%; in assay [8], 110%; in [9], 85.4%; in assay [10], 88.6%.

Consider `COc1cccc(NC(=O)OC(C)C)c1`, for which the growth is 136% in assay [1]; 94.7% in assay [2]; 98.6% in assay [3]; 82.1% in assay [4]; 100% in assay [5]; 101% in [6]. In addition, the growth in assay [7] is 86.4%; in assay [8] it was 92.7%; in [9], 3.14% (active); in assay [10], 99%.

`Cn1c(-c2ccccc2)cc(=O)n1-c1ccccc1`: the growth was 121% in assay [1]; 93.7% in [2]; 107% in assay [3]; 101% in assay [4]; 116% in [5]; 109% in assay [6]. Moreover, the growth in [7] was 95.6%; in assay [8] it was 89.1%; in assay [9] it was 91.1%; in [10] it was 99.6%.

On to `COc1ccc(C2=NNC(c3ccc(Oc4nc5c(c(=O)n(C)c(=O)n5C)n4C)c(OC)c3)C2)cc1` (stereo not given), for which the growth in assay [1] was 99.4%; in [2], 97.7%; in assay [3], 85.2%; in assay [4] it was 81.2%; in assay [5] it was 107%; in [6], 93.7%. Further, the growth was 102% in [7], 91.9% in [8], 82.8% in assay [9] and 76% in assay [10].

Consider `CN1CCCN(CCNc2nccc(-c3c(-c4cccc(O)c4)nc4sccn34)n2)S1(=O)=O`, for which the growth in assay [1] was 22.1%; in assay [2] it was 84.9%; in assay [3], 38.1%; in assay [4], 25.2%; in [5], 92.4%; in assay [6], 22.9%. Moreover, the growth in [7] is -25% (active); in assay [8], 58.8%; in [9], 31.3%; in assay [10], 37.8%.

With `CO[C@H](C(=O)[C@@H](O)[C@@H](C)O)[C@@H]1Cc2cc3cc(O[C@H]4C[C@@H](O[C@H]5C[C@@H](O)[C@H](O)C(C)O5)[C@H](O)C(C)O4)c(C)c(O)c3c(O)c2C(=O)[C@H]1O[C@H]1C[C@@H](O[C@H]2C[C@@H](O[C@H]3C[C@](C)(O)C(=O)C(C)O3)[C@@H](O)C(C)O2)[C@H](O)C(C)O1` (stereo not given in full), the growth in assay [1] was -57.6% (active); in [2], 0.189% (active); in [3] it was 13.6%; in assay [4] it was -11.3% (active); in [5] it was -10.9% (active); in assay [6] it was 2.84% (active). For the same compound, the growth was 1.12% (active) in [7], -33% (active) in [8], 10.3% in assay [9] and 1.04% (active) in assay [10].

`CN(C)c1ccc(C2(Cl)c3ccccc3N(C)c3ccccc32)cc1`: the growth in assay [1] is 61.2%; in assay [2], 47.8%; in [3], 19.1%; in assay [4], 71.8%; in assay [5], 64.3%; in assay [6] it was 55.6%. Moreover, the growth is 81.2% in assay [7], 77.2% in [8], 27.7% in assay [9] and 49.7% in assay [10].

Turning to `O=C(CSc1nnc(Cc2ccccc2Nc2c(Cl)cccc2Cl)n1-c1ccccc1)N1N=C(c2ccc3ccccc3c2)CC1c1ccc(Cl)cc1` (stereo not given), the growth was 103% in assay [1]; 93.5% in assay [2]; 96.6% in [3]; 80% in [4]; 95.5% in assay [5]; 109% in assay [6]. Moreover, the growth in assay [7] was 92.7%; in assay [8], 102%; in [9] it was 113%; in [10], 98.4%.

On to `CN(C)CCCN1c2ccccc2CCc2ccccc21`, for which the growth is 105% in [1]; 107% in [2]; 80.1% in assay [3]; 83.2% in [4]; 93.3% in assay [5]; 91.4% in [6]. Further, the growth is 84.6% in [7], 124% in assay [8], 97.6% in [9] and 83.7% in assay [10].

On to `Clc1ccccc1CNc1c2ccccc2nc2ccccc12`, for which the growth is 55.6% in assay [1]; 25.9% in [2]; 27.8% in [3]; 17.5% in assay [4]; 42.5% in assay [5]; 12.2% in assay [6]. Further, the growth in assay [7] is 25.2%; in [8], -5.85% (active); in assay [9] it was 10.7%; in assay [10] it was 5.14% (active).

For `COc1cc(OC)c2sc(-c3ccc(-n4cncc4-c4ccc(OC)c(N)c4)cc3)nc2c1`, the growth in assay [1] is 99.6%; in [2] it was 64.5%; in assay [3], 87%; in assay [4], 60.6%; in assay [5] it was 82.8%; in [6] it was 90.4%. Further, the growth in [7] was 60.9%; in assay [8] it was 77.8%; in assay [9], 59.2%; in [10] it was 58.3%.

For `S=C(Cc1ccccc1)N1CCN(c2ccccc2Cl)CC1`, the growth was 99.7% in assay [1]; 94.5% in assay [2]; 107% in [3]; 82.4% in assay [4]; 116% in assay [5]; 108% in assay [6]. The growth in [7] was 85.2%; in assay [8], 90.7%; in assay [9], 89.1%; in assay [10], 82.1%.

As for `COc1ccc(/C=C/c2nc3ccccc3c(=O)n2-c2ccc(C#Cc3ccc(C(C)(C)C)cc3)cc2C)c(OC)c1`, the growth in [1] is 104%; in [2], 85.1%; in assay [3] it was 89.6%; in [4] it was 79.5%; in assay [5] it was 101%; in [6], 105%. Moreover, the growth in assay [7] was 76.9%; in [8], 110%; in [9], 75.8%; in assay [10], 76.5%.
